Screens deposited in PubChem BioAssay by Broad Institute.
BJeLR viab HTS: BJeLR cell viability reduction; BJeLR fibroblasts viability, CellTiterGlo ATP luminescence, 48 h; HRASV12, hTERT and SV40 LT/ST transformed; viability loss activity score, % (concentration not given with the values); actives 0.64% (n = 30,000); in the data active = viability loss activity score above about 50%;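 note: higher score means fewer live cells and less ATP luminescence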
A1 inh: inhibitors of A1. MEF A1-2A-BIM cells, caspase-Glo luminescence, 3 h; percent of clofoctol signal, DMSO as zero. caspase activation, % (concentration not given with the values). actives 0.51% (n = 21,000);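 active = most replicate scores above 10, or exactly half above 10 with mean activity above 10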;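 note: effector caspase 3 and 7 activity cleaving a DEVD luciferin substrate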
Numbers stand for hits; n = inactive; x = no result shown. The list is not random: actives were taken first. Their share in the collection is about 0.89%.

SMILES	BJeLR viab HTS	A1 inh
COCc1cc(OC(=O)N(C)C)nc(COc2ccc(Cl)cc2)n1	n	n
C[CH2][Hg][S]c1ccccc1C(=O)O	141.9	n
C[C@@H]1CC([C@H](O)CC2CC(=O)NC(=O)C2)C(=O)[C@@H](C)C1 (stereo partly drawn)	87	n
CC1(C)C(C(=O)Nc2nccs2)C1(C)C	n	n
Cc1ccccc1CN1CCN(C(C)C)CC1	n	n
Cc1ccc2[nH]cc(CC(C)N)c2c1 (stereo not drawn)	n	n
NCCC1COc2ccccc2O1 (stereo not drawn)	n	x
O=C(CC[N+](=O)[O-])OC[C@H]1O[C@@H](O)[C@H](OC(=O)CC[N+](=O)[O-])[C@@H](OC(=O)CC[N+](=O)[O-])[C@@H]1OC(=O)CC[N+](=O)[O-]	n	n
CC(/C=C/[C@@]1(C)[C@H](C)CCC(=O)[C@@H]1C)=C\Cc1c(O)c(Cl)c(C)c(C=O)c1O	n	n
CCC(C)(O)C(=O)O[C@H]1C(=O)O[C@@H]2C[C@H]3C(C)=CC(=O)[C@@H](O)[C@]3(C)[C@H]3[C@@]4(O)OC[C@]32[C@@H]1[C@@H](C)[C@H]4O (stereo partly drawn)	113.6	n
CC1(C)C(=O)C=C[C@@]2(C)C1C(=O)C(=O)[C@]1(C)C2CC[C@@]2(C)[C@H](c3ccoc3)C[C@H]3O[C@]321 (stereo partly drawn)	n	n
CC(=O)OC[C@]12CCC(C)=C[C@H]1O[C@@H]1[C@H](O)[C@@H](OC(C)=O)[C@@]2(C)[C@]12CO2	122.4	15.8
O=C1NC(=O)C(=Cc2cn(Cc3ccccc3)c3ccccc23)C(=O)N1	n	33
CN1CCc2nc(SCc3cccc(Cl)c3)c(C#N)cc2C1	n	x
CN1Cc2c(ccc3c2OCO3)C2C(O)Cc3cc4c(cc3C21)OCO4 (stereo not drawn)	72.1	n
NC1=C(C(=O)OCc2ccccc2)C2(C(=O)Nc3ccc(Br)cc32)C2=C(O1)C(=O)CCC2 (stereo not drawn)	n	n
C=C1[C@@H](C)[C@H]2[C@H](Cc3ccccc3)NC(=O)[C@]23OC(=O)/C=C\[C@H](O)CCC[C@@H](C)C/C=C/[C@H]3[C@@H]1O	n	30
C[C@]12CC[C@H](O)C[C@H]1CCC1C2CC[C@]2(C)[C@@H](C3=CC(=O)OC3)[C@@H](O)C[C@]12O (stereo partly drawn)	n	n
C=CC1CN2CCC3(C(=O)Nc4ccccc43)C2CC1/C(=C/OC)C(=O)OC (stereo not drawn)	n	n
C/C=C\C(=O)O[C@@H]1C[C@H]2O[C@@H]3C=C(C)C(=O)C[C@]3(C)[C@]1(C)[C@]21CO1	101	11
N#Cc1c(/N=C/c2cc(Br)ccc2O)sc2c1C1CCN2CC1	n	x
N#CC1(P(=S)(c2ccccc2)c2ccccc2)CCCC1	n	n
CCCCc1nc2ccccc2c(=O)n1-c1ccc(C)cc1	n	n
